PubChem BioAssay (NCATS)
Records with an inconclusive call do not appear. Values without a mark were called inactive. Calls of active or inactive are those of the source. Calls come from the whole dose curve; as a rule, active = well fitted inhibition curve with a large enough effect; inconclusive = small, poorly fitted or top-dose-only effect; inactive = flat fitted curve, though single readings scatter.

system: CP305; assay: qHTS profiling for inhibitors of Plasmodium falciparum proliferation (AID 504749); note: nearly all actives have a fitted effect of over 60% in size;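 for activity, negative = inhibition: 0% = DMSO vehicle and full inhibition = artemisinin control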; details: P. falciparum in erythrocytes, SYBR Green DNA, 72 h; series mostly up to 28.7 µM; activity, negative = inhibition: at the top concentration
How it was run: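 Quantitative HTS: compounds pinned into medium, infected erythrocytes added (0.3% parasitemia, 2.5% hematocrit), 72 h culture at 37 C under 5% CO2. Saponin/Triton lysis with SYBR Green I, overnight RT, then fluorescence read.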
Potency is the fitted concentration of half-maximal effect.

In order of falling “activity, negative = inhibition” value:
1. Nc1ccccc1C(=O)O  9.4%
2. CCC1(CC)C(=O)C=CNC1=O  9.4%
3. C[C@]12CC[C@@H]3c4ccc(OC(=O)N(CCCl)CCCl)cc4CC[C@H]3[C@@H]1CC[C@@H]2O  8.23%
4. CCCCCCC(=O)CCCCCC/C=C/C[C@@H](O)[C@H](O)[C@@](N)(CO)C(=O)O  7.29%
5. Cc1ncsc1CCCl  6.36%
6. O=C1c2ccccc2C(=O)C1C(=O)C(c1ccccc1)c1ccccc1  4.17%
7. Nc1nc(N)nc(NC2CC2)n1  2.89%
8. O=C1Nc2ccc(Cl)cc2C(c2ccccc2)=NC1O (stereo not given)  2.71%
9. NC(=O)CS(=O)C(c1ccccc1)c1ccccc1 (stereo not given)  0.765%
10. CC(C)=CC1C(C(=O)OCN2C(=O)C3=C(CCCC3)C2=O)C1(C)C (stereo not given)  0.681%
11. COP(=S)(OC)Oc1ccc(SC)c(C)c1  0.497%
12. CCC(C)(C)c1ccc(O)cc1  0.279%
13. CCCCCCCCCC(=O)O[C@H]1CC[C@H]2[C@@H]3CCC4=CC(=O)CC[C@@H]4[C@H]3CC[C@]12C  0.0864%
14. CN1C(=O)COc2c(C(=O)NC3CN4CCC3CC4)cc(Cl)cc21 (stereo not given)  -0.52%
15. O=C1Nc2ccc(Cl)cc2C(c2ccccc2Cl)=NC1O (stereo not given)  -0.776%
16. CCCC(C)(COC(N)=O)COC(N)=O  -1.02%
17. CCC1(c2ccccc2)C(=O)N(COC)C(=O)N(COC)C1=O  -1.43%
18. NCCc1ccc(O)cc1  -1.47%
19. CCOC(=O)CC(SP(=S)(OC)OC)C(=O)OCC (stereo not given)  -1.88%
20. O=c1[nH]oc2c1CCNC2  -2.46%
21. CN1C(=O)CCS(=O)(=O)C1c1ccc(Cl)cc1 (stereo not given)  -3.04%
22. O=C(Nc1ccc(Br)cc1)c1cc(Br)cc(Br)c1O  -3.41%
23. Clc1ccc2c(c1)C(c1ccccc1)=NCc1nncn1-2  -3.96%
24. c1ccc2c(c1)sc1ccccc12  -6.83%
25. O=C(O)CCCc1ccc(N(CCCl)CCCl)cc1  -10.1%

`CCCCC/C=C\C/C=C\C/C=C\C/C=C\CCCC(=O)NCC(=O)O` showed an activity, negative = inhibition of 3.97% [at 2.67 µM].

In order of falling “activity, negative = inhibition” value:
1. O=c1oc2ccccc2c(O)c1Cc1c(O)c2ccccc2oc1=O  2.65% [at 12.8 µM]
2. CNC(C)(C)Cc1ccccc1  -1.48% [at 12.8 µM]
3. COc1c2c(cc3c1OCO3)CCN(C)C2  -4.41% [at 12.8 µM]

`CN1C[C@H](C(=O)N[C@]2(C)O[C@@]3(O)[C@@H]4CCCN4C(=O)[C@H](Cc4ccccc4)N3C2=O)C=C2c3cccc4[nH]cc(c34)C[C@H]21` was tested, and the Potency was 6.75 µM (active).
